# Source: PubChem BioAssay (EPA / NIEHS)
# Values joined by “and” are separate entries in the source; they are usually repeats but may differ in a detail not shown here. Equal values may be shown once. Records with an inconclusive call do not appear. Where a structure was tested more than once in an assay, its records may differ in their call. Active and inactive are the calls of the source. How the source made its calls, unless noted: active means hit-call score of the fitted dose curve at least 0.9, where 1 is the maximum; inactive means score below 0.9.
# Columns and labels:
# [1] = read-out: Collagen I, COL1A1 (gene 1277); test: BSK_MyoF_CollagenI: BioMAP Diversity Plus: MyoF Assay for Collagen I Biomarker Activity (AID 2284238); settings: primary human lung fibroblasts
# How it was run: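 Multiplexed primary human lung fibroblast system; Collagen I measured by ELISA at 24 h post-dose. Increases are referenced to DMSO.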
# [2] = read-out: Collagen III, COL3A1 (gene 1281); test: BSK_MyoF_CollagenIII: BioMAP Diversity Plus: MyoF Assay for Collagen III Biomarker Activity (AID 2284239); settings: primary human lung fibroblasts
# How it was run: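 Compounds are added to primary human lung fibroblasts and left for 24 hours. Collagen III is then quantified by ELISA. Analysis takes DMSO as baseline and fits increases in signal.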
# [3] = read-out: Interleukin 17F (IL17F), IL17F (gene 112744); test: BSK_BT_xIL17F: BioMAP Diversity Plus: BT Assay for Interleukin 17F (IL17F) Biomarker Activity (AID 2284243); settings: primary human B cells with PBMC
# How it was run: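 Measures secreted IL-17F from a human B cell plus PBMC co-culture at 24 h post-dose by Luminex xMAP, with DMSO defining baseline activity.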
# [4] = read-out: Actin alpha 1 (ACTA1), ACTA1 (gene 58); test: BSK_MyoF_ACTA1: BioMAP Diversity Plus: MyoF Assay for Actin alpha 1 (ACTA1) Biomarker Activity (AID 2284244); settings: primary human lung fibroblasts
# How it was run: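 Lung fibroblasts, human primary, 24 h compound exposure → a-SMA ELISA. Positive-direction fit vs DMSO control.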
# [5] = read-out: Interleukin 2 (IL2), IL2 (gene 3558); test: BSK_BT_xIL2: BioMAP Diversity Plus: BT Assay for Interleukin 2 (IL2) Biomarker Activity (AID 2284245); settings: primary human B cells with PBMC
# How it was run: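 B cell + PBMC co-culture (human primary), compound added, 24 h incubation; secreted IL-2 measured multiplexed on Luminex xMAP; gain-of-signal fit vs DMSO.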
# [6] = read-out: Basic fibroblast growth factor (bFGF), FGF2 (gene 2247); test: BSK_MyoF_bFGF: BioMAP Diversity Plus: MyoF Assay for Basic fibroblast growth factor (bFGF) Biomarker Activity (AID 2284246); settings: primary human lung fibroblasts
# How it was run: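 ELISA-measured bFGF level serves as the read-out, taken 24 h after chemical dosing of human lung fibroblasts. Values represent signal gain over the DMSO negative control.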
# [7] = read-out: Collagen IV, COL4A1 (gene 1282); test: BSK_MyoF_CollagenIV: BioMAP Diversity Plus: MyoF Assay for Collagen IV Biomarker Activity (AID 2284247); settings: primary human lung fibroblasts
# How it was run: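 Steps: dose human lung fibroblasts; culture 24 h; quantify Collagen IV by ELISA; fit increase versus DMSO control. Parallel SRB total-protein staining (0.1% SRB after 10% TCA fixation, 560 nm) tracks overt cytotoxicity.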
# [8] = CCTE_Mundy_HCI_hNP1_Casp3_7: CCTE's Caspase-Glo 3/7 Assay in human neuroprogenitor cells for Apoptosis, Mundy Lab (AID 2284240)
# How it was run: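 Apoptosis is scored by activated caspase-3/7 luminescence in WA09-derived neural progenitor cells, measured 26.5 h after chemical dosing. Values represent gain of signal relative to DMSO vehicle.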
# [9] = CCTE_Mundy_HCI_hNP1_CellTiter: CCTE's Cell Titer-Glo 2 Assay in human neuroprogenitor cells for Viability, Mundy Lab (AID 2284241; active means hit-call score of the fitted dose curve at least 0.9, where 1 is the maximum)
# How it was run: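 Human neural progenitor cells (hNP1, WA09-derived) were plated on poly-L-ornithine/laminin and grown 40 to 44 hours at 37 °C, 5% CO2 before chemical addition. Twenty-four hours later, ATP was measured by CellTiter-Glo luminescence; loss of signal versus DMSO indicates reduced viability.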
# [10] = CCTE_Mundy_HCI_Cortical_Synap_Neur_Matur_NeuronCount: CCTE's Synaptogenesis and Neurite Maturation Assay in rat cortical cells for Neuron Count, Mundy Lab (AID 2284242; active means hit-call score of the fitted dose curve at least 0.9, where 1 is the maximum)
# How it was run: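 Neuron number was scored by automated high-content imaging of Hoechst- and MAP2-labelled rat primary cortical cells. Glial growth was arrested with AraC at DIV 5, compounds were applied from DIV 7, and cultures ended at DIV 12.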
smiles,measurement,setting,value
C=CC(=C)CC/C=C(\C)CCC=C(C)C,outcome,[1],inactive
same,outcome,[2],inactive
same,outcome,[3],inactive
same,outcome,[4],inactive
same,outcome,[5],inactive
same,outcome,[6],inactive
same,outcome,[7],inactive
Clc1ccc(Nc2nnc(Cc3ccncc3)c3ccccc23)cc1,outcome,[1],inactive
same,outcome,[2],inactive
same,outcome,[3],inactive
same,outcome,[4],inactive
same,outcome,[5],inactive
same,outcome,[6],inactive
same,outcome,[7],inactive
C=CC(C)(CCC=C(C)C)OC(C)=O (centres undefined),outcome,[1],inactive
same,outcome,[2],inactive
same,outcome,[3],inactive
same,outcome,[4],inactive
same,outcome,[5],inactive
same,outcome,[6],inactive
same,outcome,[7],inactive
COCN(COC)c1nc(N(COC)COC)nc(N(COC)COC)n1,outcome,[1],inactive
same,outcome,[2],inactive
same,outcome,[3],inactive
same,outcome,[4],inactive
same,outcome,[5],inactive
same,outcome,[6],inactive
same,outcome,[7],inactive
COc1cccc(O)c1,outcome,[1],inactive
same,outcome,[2],inactive
same,outcome,[3],inactive
same,outcome,[4],inactive
same,outcome,[5],inactive
same,outcome,[6],inactive
same,outcome,[7],inactive
CN(Cc1cnc2nc(N)nc(N)c2n1)c1ccc(C(=O)N[C@@H](CCC(=O)O)C(=O)O)cc1,outcome,[1],inactive
same,outcome,[2],inactive
same,outcome,[8],inactive
same,outcome,[9],inactive
same,outcome,[10],inactive
same,outcome,[3],inactive
same,outcome,[4],inactive
same,outcome,[5],inactive
same,outcome,[6],inactive
same,outcome,[7],inactive
COC1=CC(=O)C[C@@H](C)[C@]12Oc1c(Cl)c(OC)cc(OC)c1C2=O,AC50,[1],20 µM (active)
same,AC50,[2],3.97 µM (active)
same,outcome,[3],inactive
same,outcome,[4],inactive
same,outcome,[5],inactive
same,outcome,[6],inactive
same,outcome,[7],inactive
Cc1ccc(C(=O)c2ccccc2)cc1,outcome,[1],inactive
same,outcome,[2],inactive
same,outcome,[3],inactive
same,AC50,[4],20 µM (active)
same,outcome,[5],inactive
same,outcome,[6],inactive
same,AC50,[7],20 µM (active)
OCC(F)(F)C(F)(F)C(F)(F)C(F)(F)C(F)(F)C(F)(F)C(F)(F)C(F)(F)C(F)(F)C(F)(F)C(F)(F)F,outcome,[1],inactive
same,outcome,[2],inactive
same,outcome,[8],inactive
same,outcome,[9],inactive
same,AC50,[3],13.9 nM (active) and 23.8 nM (active)
same,outcome,[4],inactive
same,outcome,[5],inactive
same,outcome,[6],inactive
same,outcome,[7],inactive
O=C(O)C(F)(F)OC(F)(F)C(F)(F)OC(F)(F)C(F)(F)OC(F)(F)C(F)(F)C(F)(F)C(F)(F)F,AC50,[1],9.61 µM (active) and 5.9 µM (active)
same,AC50,[2],6.08 µM (active) and 4.89 µM (active)
same,AC50,[3],49.6 µM (active) and 47 µM (active)
same,AC50,[4],4.11 µM (active)
same,outcome,[4],inactive
same,AC50,[5],44.9 µM (active)
same,outcome,[5],inactive
same,AC50,[6],16.8 µM (active) and 14 µM (active)
same,outcome,[7],inactive
CN(C)c1ccc(C(=C2C=CC(=[N+](C)C)C=C2)c2ccccc2)cc1,AC50,[1],0.0082 µM (active)
same,AC50,[2],0.164 µM (active)
same,AC50,[3],0.49 µM (active)
same,AC50,[4],1.06 µM (active)
same,AC50,[5],0.432 µM (active)
same,AC50,[6],647 nM (active)
same,AC50,[7],1.55 µM (active)
O=C(NCc1ncc(C(F)(F)F)cc1Cl)c1c(Cl)cccc1Cl,outcome,[1],inactive
same,outcome,[2],inactive
same,AC50,[3],21 µM (active)
same,outcome,[4],inactive
same,AC50,[5],32.1 µM (active)
same,outcome,[6],inactive
same,outcome,[7],inactive
O=C(CC(=O)C(F)(F)C(F)(F)C(F)(F)F)c1cccs1,AC50,[1],17.8 µM (active) and 7.76 µM (active)
same,AC50,[2],8.37 µM (active) and 7.86 µM (active)
same,outcome,[8],inactive
same,outcome,[9],inactive
same,AC50,[3],23.2 µM (active) and 25.1 µM (active)
same,AC50,[4],7.95 µM (active)
same,outcome,[4],inactive
same,AC50,[5],55.6 µM (active) and 46.2 µM (active)
same,outcome,[6],inactive
same,AC50,[7],8.25 µM (active)
same,outcome,[7],inactive
O=P(O)(O)CCC(F)(F)C(F)(F)C(F)(F)C(F)(F)C(F)(F)C(F)(F)C(F)(F)C(F)(F)F,outcome,[1],inactive
same,outcome,[2],inactive
same,outcome,[8],inactive
same,outcome,[9],inactive
same,outcome,[3],inactive
same,outcome,[4],inactive
same,outcome,[5],inactive
same,outcome,[6],inactive
same,outcome,[7],inactive
O=P(O)(O)CCC(F)(F)C(F)(F)C(F)(F)C(F)(F)C(F)(F)C(F)(F)F,outcome,[1],inactive
same,outcome,[2],inactive
same,outcome,[8],inactive
same,outcome,[9],inactive
same,outcome,[3],inactive
same,outcome,[4],inactive
same,outcome,[5],inactive
same,outcome,[6],inactive
same,outcome,[7],inactive
CN(CCO)S(=O)(=O)C(F)(F)C(F)(F)C(F)(F)C(F)(F)C(F)(F)C(F)(F)C(F)(F)C(F)(F)F,AC50,[1],1.82 µM (active) and 2.36 µM (active)
same,outcome,[2],inactive
same,AC50,[3],1.93 µM (active)
same,outcome,[3],inactive
same,outcome,[4],inactive
same,outcome,[5],inactive
same,outcome,[6],inactive
same,outcome,[7],inactive
C=CC(=O)OCCC(F)(F)C(F)(F)C(F)(F)C(F)(F)C(F)(F)C(F)(F)C(F)(F)C(F)(F)F,outcome,[1],inactive
same,outcome,[2],inactive
same,outcome,[8],inactive
same,outcome,[9],inactive
same,outcome,[3],inactive
same,outcome,[4],inactive
same,outcome,[5],inactive
same,outcome,[6],inactive
same,outcome,[7],inactive
O=C1c2ccc(O)c(O)c2C(=O)c2c(O)ccc(O)c21,outcome,[1],inactive
same,outcome,[2],inactive
same,outcome,[3],inactive
same,outcome,[4],inactive
same,outcome,[5],inactive
same,outcome,[6],inactive
same,outcome,[7],inactive
